Consider 29 compounds from PubChem BioAssay AID651820 (National Center for Advancing Translational Sciences (NCATS), 2012).

Among all 340,000 compounds or so, about 12,000 (3.5%) were called active. Entries that show only a call come without a potency. Another 18% or so got no clear call; they are omitted. Calls follow the shape of the dose curve; as a rule, active = well fitted inhibition curve with a large enough effect; inconclusive = small, poorly fitted or top-dose-only effect, or another doubt; inactive = no such curve, though single readings can be large or run the other way. Many of the other results were omitted from the sample, so actives are more common in it than they were.
Potency is read from the fitted curve at half-maximal effect.

This assay can be described thus: qHTS Assay for Inhibitors of Hepatitis C Virus (HCV). The settings on record: Huh7.5.1 HCVcc-Cre infection, luciferase reporter, 44 h; series mostly up to 41.8 µM. An outline of the steps: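 HCVcc-Cre virus at an moi near 0.5 was added right after compound to cells cultured 4 h from seeding (1,000 cells/well). Luciferase activity was determined 44 h later, 15 min after substrate addition at RT.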
Background: qHTS replaces the single test concentration by a dilution series.
As for `Cc1ccc(Br)c(NS(=O)(=O)c2cccc(C(=O)N3CCNC(=O)C3)c2)c1`, the Potency result is “inactive”. Take `Clc1ccc(Nc2ncnc3c2nnn3Cc2ccccc2)cc1`: the Potency entry was “inactive”. As for `O=C1COc2c1ccc(O)c2O`, the entry is “inactive”; as for `C=CC[n+]1c(-c2ccc(C)cc2)csc1NNC(=O)Nc1ccccc1`, 5.62 µM (active); as for `Cc1ccc(S(=O)(=O)N2[C@@H](c3cccc4ccccc34)C(C(=O)O)=C[C@H]2C(C)(C)C)cc1`, “inactive”. On to `CCN(CC)c1ccc(/C=N/NC(=O)c2cnccn2)c(O)c1`, for which the Potency was 3.55 µM (active). As for `Cc1ccc(-n2nc3cc(Cl)c(NC(=O)c4ccco4)cc3n2)cc1`, the entry is “inactive”.

Consider `Cc1ccc(C)c(NS(=O)(=O)c2cc(Br)cnc2N)c1`, for which the Potency result was “inactive”.

For `CC(C)CC1(C)NC(=O)N(CC(=O)Nc2ccc3c(c2)OCCO3)C1=O` (centres undefined), the Potency result was “inactive”.

`Cc1ccc(COC(=O)CN2C(=O)NC3(CCCC3)C2=O)cc1`: the Potency result was “inactive”. As for `CN=C(Nc1cccc(S(=O)(=O)N2CCOCC2)c1)c1ccccc1`, the entry is “inactive”; as for `Cc1cccc(Nc2nnc(SCC(=O)c3c(N)n(C4CC4)c(=O)[nH]c3=O)s2)c1C`, “inactive”. On to `S=c1ccc2ccccc2[nH]1`, for which the Potency result was “inactive”. Take `CC(=O)Nc1ccc(S(=O)(=O)Nc2nc(-c3ccc(C(C)(C)C)cc3)cs2)cc1`: the Potency entry was “inactive”. In the case of `COc1ccc(CCNC(=O)COC(=O)c2ncc(Cl)c(Cl)c2Cl)cc1OC`, the Potency result is “inactive”.

As for `COC(=O)c1ccc(COc2ccc(/C=C/C(=O)c3ccc(OC)c(CSCC(=O)O)c3)cc2OC)cc1`, the Potency entry was “inactive”. `O=C1CC(C(=O)O)NC(=S)N1` (centres undefined): the Potency entry was “inactive”. As for `COc1cc(OC)c(C(=O)NNC(=O)c2ccc(NS(=O)(=O)c3cccs3)cc2)cc1OC`, the entry is “inactive”. In the case of `O=C(COC(=O)c1cc(S(=O)(=O)N2CCOCC2)ccc1Cl)NCCc1ccccc1`, the Potency result was “inactive”. The result for `Cc1nc(N=C(N)N)nc2c(C)cccc12` reads 14.1 µM (active).

In the case of `C=CCC1(CC=C)CCCN1C(=O)c1cc(COc2ccc(-n3cncn3)cc2)on1`, the Potency was 5.01 µM (active). As for `CC1(c2ccccc2)NC(=O)N(CC(=O)Nc2cc(Cl)ccc2N2CCOCC2)C1=O` (centres undefined), the entry is “inactive”; as for `Nc1c(N(Cc2ccco2)C(=O)c2cccc(F)c2)c(=O)[nH]c(=O)n1Cc1ccccc1`, “inactive”; as for `NC(=O)c1ncn([C@@H]2O[C@H](CN=C3NS(=O)(=O)c4ccccc43)[C@@H](O)[C@H]2O)n1`, “inactive”.

Take `COc1cccc(CNC(=O)c2n[nH]c3ccccc23)c1`: the Potency result is “inactive”. As for `CCNS(=O)(=O)c1ccc(CCC(=O)N2CCN(c3cc(Cl)ccc3C)CC2)cc1`, the figure is 11.2 µM (active). As for `CC(=O)N(Cc1cc(=O)[nH]c2ccccc12)c1ccc(C)cc1C`, the entry is “inactive”. The result for `COc1ccccc1CNC(=O)c1ccc(N(C)S(=O)(=O)c2ccc(C)cc2)cc1` reads “inactive”. Consider `C[C@]12CCC(=O)C=C1C=CC1C2CC[C@@]2(C)C1CC[C@@]21CCC(=O)O1` (some centres undefined), for which the Potency result is “inactive”.
